Data as given in PubChem BioAssay (Tox21).
Values joined by “and” are separate entries in the source; they are usually repeats but may differ in a detail not shown here. Equal entries are not always repeated. Records with an inconclusive call do not appear. The source holds several records for some structures; these can differ, active in one and inactive in another. Active and inactive are the calls of the source. Unless noted, the call rests on the fitted dose curve; in most records, active means well fitted curve in the direction sought with a large enough effect in the repeat runs; inconclusive means weak or mixed curves; inactive means no such curve, though single readings can be large; an effect the other way counts as inactive or inconclusive.

Key:
[1] = A CellTox Green Cytotoxicity Assay to monitor cytotoxicity in HEK293 cells - 32 hour (AID 1224881); further: nearly all actives have a fitted effect of over 40% in size; further: potency means the concentration at half of the fitted maximal effect
How it was run: (§1)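 Dead-cell fluorescence measured kinetically: asymmetric cyanine dye, HEK293, 600 cells/well, 5 h settle, 23 nL cpd/DMSO, 37 C, reads 0–40 h every 8 h.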

[2] = A CellTox Green Cytotoxicity Assay to monitor cytotoxicity in HepG2 cells - 0 hour (AID 1224882); further: on the % scale 0 is the no-effect control and ±100 the full control effect; nearly all actives have a fitted effect of over 35% in size
How it was run: (§2)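 First, HepG2 cells (600/well) mixed with reagent were plated; second, after 5 h at 37 C they received compounds via pintool; third, fluorescence was measured at 0 h through 40 h at 8 h intervals.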

[3] = A CellTox Green Cytotoxicity Assay to monitor cytotoxicity in HepG2 cells - 32 hour (AID 1224883); further: nearly all actives have a fitted effect of over 50% in size; further: potency means the concentration at half of the fitted maximal effect
How it was run: as §2

[4] = A CellTox Green Cytotoxicity Assay to monitor cytotoxicity in HEK293 cells - 8 hour (AID 1224884); further: nearly all actives have a fitted effect of over 35% in size; further: potency means the concentration at half of the fitted maximal effect
How it was run: as §1

[5] = qHTS RealTime-Glo MT Cell Viability Assay in HepG2 cells - 16 hour (AID 1224885); further: nearly all actives have a fitted effect of over 50% in size; further: potency means the concentration at half of the fitted maximal effect
How it was run: (§3)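 Compound treatment began 5 h after plating HepG2 cells (600/well) with NanoLuc luciferase and prosubstrate. Plates stayed at 37 C for 40 h; luminescence was captured at six time points, 0 h through 40 h.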

[6] = qHTS RealTime-Glo MT Cell Viability Assay in HEK293 cells - 24 hour (AID 1224886); further: nearly all actives have a fitted effect of over 50% in size; further: potency means the concentration at half of the fitted maximal effect
How it was run: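 Quantitative high-throughput screen of the Tox21 10K library in HEK293: cells and RealTime-Glo reagents plated together, compound added at 5 h, luminescence monitored through 40 h at 37 C.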

[7] = qHTS RealTime-Glo MT Cell Viability Assay in HEK293 cells - 8 hour (AID 1224887); further: nearly all actives have a fitted effect of over 50% in size; further: potency means the concentration at half of the fitted maximal effect
How it was run: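 600 HEK293 cells per well, dispensed already mixed with RealTime-Glo MT reagents. Compound dosing came 5 h later. The same wells were read for luminescence at 0, 8, 16, 24, 32 and 40 h of exposure at 37 C.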

[8] = A CellTox Green Cytotoxicity Assay to monitor cytotoxicity in HEK293 cells - 16 hour (AID 1224888); further: nearly all actives have a fitted effect of over 35% in size; further: potency means the concentration at half of the fitted maximal effect
How it was run: as §1

[9] = qHTS RealTime-Glo MT Cell Viability Assay in HepG2 cells - 0 hour (AID 1224889)
How it was run: as §3

[10] = A CellTox Green Cytotoxicity Assay to monitor cytotoxicity in HepG2 cells - 8 hour (AID 1224890); further: nearly all actives have a fitted effect of over 45% in size; further: potency means the concentration at half of the fitted maximal effect
How it was run: as §2

[11] = qHTS assay to identify small molecule antagonists of the estrogen receptor alpha (ER-alpha) signaling pathway using the BG1 cell line in the presence of 0.1 nM 17-beta-estradiol - cell viability counter screen (AID 1259241); further: nearly all actives have a fitted effect of over 40% in size; further: potency means the concentration at half of the fitted maximal effect
How it was run: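 VM7Luc4E2, 4,000 cells/well, phenol red-free medium + 10% charcoal-stripped FBS; 24 hr plating; cpd + 0.1 nM E2 final, 22 hr 37C/5% CO2; CellTiter-Fluor 30 min, fluorescence.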

[12] = biological target: Androgen receptor (Homo sapiens) (UniProt P10275); test: qHTS assay to identify small molecule antagonists of the androgen receptor (AR) signaling pathway using the MDA cell line in the presence of 0.5 nM R1881 (AID 1259243)
Androgen receptor (Homo sapiens), sequence (P10275 whole entry, looked up): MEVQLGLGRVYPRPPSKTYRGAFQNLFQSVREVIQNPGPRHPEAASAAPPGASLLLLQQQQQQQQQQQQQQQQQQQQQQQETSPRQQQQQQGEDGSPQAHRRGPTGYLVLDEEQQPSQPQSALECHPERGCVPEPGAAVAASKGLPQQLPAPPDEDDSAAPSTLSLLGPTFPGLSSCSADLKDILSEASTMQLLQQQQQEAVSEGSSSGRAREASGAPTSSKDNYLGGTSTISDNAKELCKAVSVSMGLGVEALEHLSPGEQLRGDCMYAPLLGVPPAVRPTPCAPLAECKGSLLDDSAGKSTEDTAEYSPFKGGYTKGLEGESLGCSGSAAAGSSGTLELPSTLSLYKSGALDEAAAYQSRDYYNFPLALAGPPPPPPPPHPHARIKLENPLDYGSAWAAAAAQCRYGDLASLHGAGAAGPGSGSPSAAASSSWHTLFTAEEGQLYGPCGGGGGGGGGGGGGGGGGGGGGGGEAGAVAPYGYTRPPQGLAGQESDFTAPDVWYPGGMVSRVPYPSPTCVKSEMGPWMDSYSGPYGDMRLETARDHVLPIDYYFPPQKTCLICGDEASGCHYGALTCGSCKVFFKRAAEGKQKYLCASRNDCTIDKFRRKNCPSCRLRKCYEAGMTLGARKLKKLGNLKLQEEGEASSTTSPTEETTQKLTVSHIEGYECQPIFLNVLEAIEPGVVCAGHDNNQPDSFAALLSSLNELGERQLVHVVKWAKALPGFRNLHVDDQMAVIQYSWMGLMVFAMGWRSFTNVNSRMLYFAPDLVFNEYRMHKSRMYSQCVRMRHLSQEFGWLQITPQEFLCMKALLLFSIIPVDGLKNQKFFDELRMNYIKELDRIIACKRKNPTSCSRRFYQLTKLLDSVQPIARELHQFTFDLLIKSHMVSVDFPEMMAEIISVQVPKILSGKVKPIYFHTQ
How it was run: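 Antagonist mode quantitative HTS in MDA-kb2 MMTV-luciferase cells, agonist R1881 at 0.5 nM final, 16 hr exposure at 37C and 0% CO2, luminescent detection.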

[13] = qHTS assay to identify small molecule phospholipidosis (PLD) inducers (AID 1259344; active means well fitted curve in the direction sought with a large enough effect; an effect the other way counts as inactive or inconclusive; further: on the % scale 0 is the no-effect control and ±100 the full control effect)
How it was run: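 Cells (HepG2, 900 per well) attach for 4 h, receive LipidTOX Red and compound together, incubate 24 h at 37 C, are fixed 30 min with paraformaldehyde/Hoechst, then imaged at one site per well.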

[14] = qHTS assay to identify small molecule HDAC inhibitors (AID 1259364); further: potency means the concentration at half of the fitted maximal effect;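 further: wild-type HCT-116 cells with endogenous class I/II HDAC activity; nearly all actives have a fitted effect of over 45% in size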
How it was run: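 Quantitative high-throughput format: overnight-seeded HCT-116 cells got compounds for 2 hr at 37C; HDAC-Glo I/II reagent added, 30 min RT, luminescence measured.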

[15] = qHTS assay to identify small molecule HDAC inhibitors - cell viability counter screen (AID 1259365)
How it was run: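 Luminescence from CellTiter-Glo, developed 30min at room temperature, reports viability of wild-type HCT-116 cells treated 2hr with compounds at 37 C and 5% CO2 after overnight plating.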

[16] = qHTS assay to identify small molecule agonists of the sonic hedgehog signaling (Shh) pathway (AID 1259368; calls by dose curve; further: nearly all actives have a fitted effect of over 15% in size; further: potency means the concentration at half of the fitted maximal effect)
How it was run: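 Quantitative high-throughput format using a Gli1-driven firefly luciferase reporter line derived from NIH/3T3 cells. After a 24 hr compound treatment at 37 C and 5% CO2, luminescence reported Gli1 response element activity.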

[17] = qHTS assay to identify small molecule antagonists of the androgen receptor (AR) signaling pathway using the MDA cell line in the presence of 0.5 nM R1881 - cell viability counter screen (AID 1259242); further: nearly all actives have a fitted effect of over 45% in size; further: potency means the concentration at half of the fitted maximal effect
How it was run: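 qHTS format. MDA-kb2 (MMTV-luc, AR/GR responsive) + cpd + 0.5 nM R1881 final, 16 hr 37C/0% CO2 → CellTiter-Fluor 30 min → fluorescence intensity.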

[18] = qHTS assay to identify small molecule agonists of the sonic hedgehog signaling (Shh) pathway - cell viability counter screen (AID 1259366); further: nearly all actives have a fitted effect of over 50% in size; further: potency means the concentration at half of the fitted maximal effect
How it was run: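 Cytotoxicity counter screen run in the same wells as the Shh reporter assay. NIH/3T3 cells carrying a Gli1 response element–driven luciferase were treated with DMSO-dissolved compounds for 24hr, and live-cell protease activity was measured with CellTiter-Fluor.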

[19] = biological target: Estrogen receptor (Homo sapiens) (UniProt P03372); test: qHTS assay to identify small molecule antagonists of the estrogen receptor alpha (ER-alpha) signaling pathway using the BG1 cell line in the presence of 0.1 nM 17-beta-estradiol (AID 1259244)
Estrogen receptor (Homo sapiens), sequence (P03372 whole entry, looked up): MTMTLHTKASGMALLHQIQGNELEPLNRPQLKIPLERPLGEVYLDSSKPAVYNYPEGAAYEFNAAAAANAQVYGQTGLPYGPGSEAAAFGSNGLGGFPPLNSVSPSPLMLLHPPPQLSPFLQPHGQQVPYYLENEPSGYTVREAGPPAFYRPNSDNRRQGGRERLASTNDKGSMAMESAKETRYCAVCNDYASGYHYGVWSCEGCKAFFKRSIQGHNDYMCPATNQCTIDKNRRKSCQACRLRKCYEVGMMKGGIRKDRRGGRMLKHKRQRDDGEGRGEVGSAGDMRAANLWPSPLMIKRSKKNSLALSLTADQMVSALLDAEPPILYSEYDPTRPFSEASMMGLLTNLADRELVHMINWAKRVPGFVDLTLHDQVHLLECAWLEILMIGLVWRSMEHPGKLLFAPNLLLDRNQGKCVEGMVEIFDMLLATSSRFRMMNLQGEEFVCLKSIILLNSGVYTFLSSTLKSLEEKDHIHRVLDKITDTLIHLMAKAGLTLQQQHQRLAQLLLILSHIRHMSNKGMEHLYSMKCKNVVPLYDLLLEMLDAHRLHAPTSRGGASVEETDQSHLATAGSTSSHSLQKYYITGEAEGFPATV
How it was run: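 Reporter is a stably transfected luciferase under four estrogen responsive elements in VM7Luc4E2 cells expressing native full-length ER-alpha; inhibition of 0.1 nM (final) 17beta-estradiol-driven signal over 22 h is read by luminescence.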

[20] = qHTS assay to identify small molecule antagonists of the sonic hedgehog signaling (Shh) pathway - cell viability counter screen (AID 1259367); further: nearly all actives have a fitted effect of over 55% in size; further: potency means the concentration at half of the fitted maximal effect
How it was run: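 Cytotoxicity was assessed in parallel with Shh reporter activity by measuring live-cell protease fluorescence (CellTiter-Fluor) in NIH/3T3 cells stably carrying Gli1-Luc, treated with compound under conditioned medium stimulation for 23 hr plus 1 hr reagent incubation.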

Oc1c(I)cc(Cl)c2cccnc12
34.6 µM (active) and inactive: Potency [6]
10.9 µM (active) and inactive: Potency [1]
inactive: Potency [2] | Potency [3] | Potency [4] | Potency [5] | Potency [7] | Potency [8] | Potency [9] | Potency [10] | Potency [11] | Potency [13] | Potency [14] | Potency [15]
active: Potency [12] 27.3 µM and 26.6 µM | Potency [16] 38.5 µM

Clc1ccnc(Cl)n1
inactive: Potency [1] | Potency [2] | Potency [3] | Potency [4] | Potency [5] | Potency [6] | Potency [7] | Potency [8] | Potency [9] | Potency [10] | Potency [11] | Potency [17] | Potency [14] | Potency [15] | Potency [18] | Potency [16]

CC(C)CCOC(=O)/C=C/c1ccccc1
inactive: Potency [1] | Potency [2] | Potency [3] | Potency [4] | Potency [5] | Potency [6] | Potency [7] | Potency [8] | Potency [9] | Potency [10] | Potency [11] | Potency [17] | Potency [19] | Potency [15] | Potency [18] | Potency [20] | Potency [16]

Cc1nc2n(c(=O)c1CCN1CCC(c3noc4cc(F)ccc34)CC1)CCCC2
active: Potency [6] 3.38 µM | Potency [7] 3.01 µM
inactive: Potency [1] | Potency [2] | Potency [3] | Potency [4] | Potency [5] | Potency [8] | Potency [9] | Potency [10] | Potency [11] | Potency [17] | Potency [13] | Potency [14] | Potency [15] | Potency [18] | Potency [20] | Potency [16]

CC(C)(C)C1CCC(=O)CC1
inactive: Potency [1] | Potency [2] | Potency [3] | Potency [4] | Potency [5] | Potency [6] | Potency [7] | Potency [8] | Potency [9] | Potency [10] | Potency [11] | Potency [17] | Potency [19] | Potency [14] | Potency [15] | Potency [18] | Potency [16]

C=CC(C)(CCC=C(C)C)OC=O (centres undefined)
inactive: Potency [1] | Potency [2] | Potency [3] | Potency [4] | Potency [5] | Potency [6] | Potency [7] | Potency [8] | Potency [9] | Potency [10] | Potency [11] | Potency [17] | Potency [19] | Potency [14] | Potency [15] | Potency [18] | Potency [20] | Potency [16]

O=C(/C=C/c1ccc(O)c(O)c1)O[C@@H](C(=O)O)[C@@H](OC(=O)/C=C/c1ccc(O)c(O)c1)C(=O)O
inactive: Potency [1] | Potency [2] | Potency [3] | Potency [4] | Potency [5] | Potency [6] | Potency [7] | Potency [8] | Potency [9] | Potency [10] | Potency [11] | Potency [17] | Potency [14] | Potency [15] | Potency [16]

COc1cccc2c1C(=O)c1c(O)c3c(c(O)c1C2=O)C[C@@](O)(C(C)=O)C[C@@H]3O[C@H]1C[C@H](N)[C@H](O)[C@H](C)O1
active: Potency [4] 39.1 µM | Potency [5] 43.9 µM and 23.9 µM | Potency [6] 110 nM and 4.8 nM | Potency [7] 15.6 µM and 21.3 µM | Potency [8] 39.1 µM | Potency [10] 55.3 µM | Potency [11] 30.8 µM and 13.3 µM | Potency [17] 48.9 µM | Potency [18] 615 nM and 2.11 µM | Potency [20] 1.09 µM and 1.88 µM
inactive: Potency [2] | Potency [9] | PLD induction [13] -3.33% [at 7.66 µM] | Potency [14] | Potency [15] | Potency [16]
43.9 µM (active) and inactive: Potency [1]
inactive and 30.1 nM (active): Potency [3]

Nc1nc(N)nc(-c2cc(Cl)ccc2Cl)n1
inactive: Potency [1] | Potency [2] | Potency [3] | Potency [4] | Potency [5] | Potency [6] | Potency [7] | Potency [8] | Potency [9] | Potency [10] | Potency [11] | Potency [17] | Potency [13] | Potency [14] | Potency [15] | Potency [20] | Potency [16]

CCC(=O)OC(=O)CC
inactive: Potency [1] | Potency [2] | Potency [3] | Potency [4] | Potency [5] | Potency [6] | Potency [7] | Potency [8] | Potency [9] | Potency [10] | Potency [11] | Potency [17] | Potency [19] | Potency [14] | Potency [15] | Potency [18] | Potency [20] | Potency [16]

CN(C)C(=O)COC(=O)Cc1ccc(OC(=O)c2ccc(N=C(N)N)cc2)cc1
active: Potency [14] 0.0376 µM
inactive: Potency [1] | Potency [2] | Potency [3] | Potency [4] | Potency [5] | Potency [6] | Potency [7] | Potency [8] | Potency [9] | Potency [10] | Potency [11] | Potency [17] | Potency [13] | Potency [15] | Potency [18] | Potency [16]

CCCC1CCC(=O)CC1
inactive: Potency [1] | Potency [2] | Potency [3] | Potency [4] | Potency [5] | Potency [6] | Potency [7] | Potency [8] | Potency [9] | Potency [10] | Potency [11] | Potency [17] | Potency [19] | Potency [14] | Potency [15] | Potency [18] | Potency [16]

c1cnccn1
inactive: Potency [1] | Potency [2] | Potency [3] | Potency [4] | Potency [5] | Potency [6] | Potency [7] | Potency [8] | Potency [9] | Potency [10] | Potency [11] | Potency [17] | Potency [19] | Potency [14] | Potency [15] | Potency [18] | Potency [16]

CCN(CCN)c1cccc(C)c1
inactive: Potency [1] | Potency [2] | Potency [3] | Potency [4] | Potency [5] | Potency [6] | Potency [7] | Potency [8] | Potency [9] | Potency [10] | Potency [11] | Potency [17] | Potency [19] | Potency [14] | Potency [15] | Potency [18] | Potency [20] | Potency [16]
